PubChem BioAssay (NCI)
This is part of a sample that, as a whole, favours compounds with a hit. Of some 79,000 tested, about 15% had one in any assay. Values without a mark were called inactive. Calls of active or inactive are those of the source. No stated cut-off is given here; in the data, active means growth inhibition above about 70%; inactive means the rest.

Experiment: NCI Yeast Anticancer Drug Screen. Data for the rad50 strain (AID 155);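 further: 0% = growth of vehicle-only cultures of the same strain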
Details: S. cerevisiae rad50 strain growth inhibition; at 5.0 µM (retest, dose inferred, filed as 0.5); stronger effect = higher value
Summary of the method: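 Vehicle-treated cultures provide the reference for the growth inhibition reported for compound-exposed, repair-deficient yeast.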

Question: For `O=C1C(Cl)=C(N2C(=O)CCC2=O)C(=O)c2ccccc21`, which growth inhibition is on record?
Answer: 77% (active)

Question: For `C/C(=N\NC(=S)N1CCCC1)c1nc2ncccc2[nH]1`, which growth inhibition is on record?
Answer: -20%

Question: Which growth inhibition does the source give for `Clc1ccc(CN2COc3c(cc(Cl)c4cccnc34)C2)cc1Cl` here?
Answer: 43%

Question: Which growth inhibition does the source give for `Cc1cc(C)c2c(c1)sc1nncn12` here?
Answer: 62%

Question: Which growth inhibition does the source give for `O=[N+]([O-])C1=Cc2ccccc2S(=O)(=O)CC1` here?
Answer: 6%

Question: For `O=C1CNCCCN2CCN(CCCNCC(=O)Nc3ccc(cc3)S(=O)(=O)c3ccc(cc3)NC(=O)CNCCCN3CCN(CCCNCC(=O)Nc4ccc(cc4)S(=O)(=O)c4ccc(cc4)N1)CC3)CC2`, which growth inhibition is on record?
Answer: 1%

Question: Which growth inhibition does the source give for `O=C(Nc1ccccc1-c1nn(CN2CCNCC2)c(=S)n(CN2CCNCC2)c1=O)C(F)(F)F` here?
Answer: 0%

Question: With `O=[N+]([O-])c1ccc(/C(=C\c2ccccc2)Cn2ccnc2)cc1` as the molecule, how does the growth inhibition read?
Answer: 88% (active)

Question: For `Cc1ccc(S(=O)(=O)NNC2Oc3cc4c(cc3C(c3ccccc3O)C2C)OCO4)cc1` (stereo not given), which growth inhibition is on record?
Answer: -12%

Question: For `CC1CCC(NCCOC(=O)c2ccc([N+](=O)[O-])cc2)CC1` (stereo not given), which growth inhibition is on record?
Answer: 2%

Question: Which growth inhibition does the source give for `Oc1cc(F)ccc1-c1ccc(F)cc1` here?
Answer: -5%

Question: For `CN(C)C(=O)/N=c1\ss/c(=N\C(=S)N(C)C)n1-c1ccccc1`, which growth inhibition is on record?
Answer: -1%

Question: Which growth inhibition does the source give for `Cn1c(=O)cc[nH]c1=O` here?
Answer: -1%

Question: With `CCOc1c(N=Nc2ccccc2OC)c(-c2ccccc2)nn1C(N)=S` as the molecule, how does the growth inhibition read?
Answer: 10%

Question: For `CS(C)=O.[Cl-].[Cl-].[NH-]CC(O)CN(Cc1ccccc1)CC(O)CN.[Pt]` (stereo not given), which growth inhibition is on record?
Answer: -15%

Question: With `Clc1ccc(C2=CCN3CC=C(c4ccc(Cl)cc4)C23)cc1` as the molecule, how does the growth inhibition read?
Answer: 24%

Question: With `CCOC(=O)C(Cc1cn(S(=O)(=O)c2ccccc2)c2ccccc12)(NC(C)=O)C(=O)OCC` as the molecule, how does the growth inhibition read?
Answer: -2%

Question: With `BrCC1(CBr)COC1` as the molecule, how does the growth inhibition read?
Answer: 4%

Question: For `O=C1CC(O)C=C1Nc1ccc(Cl)cc1` (stereo not given), which growth inhibition is on record?
Answer: 3%

Question: With `COc1cc(NCCCCCNC(C)C)c2ncc(C)c(C)c2c1` as the molecule, how does the growth inhibition read?
Answer: 3%

Question: Which growth inhibition does the source give for `Cc1ccc(C(c2ccc(N(C)C)cc2)c2ccc(N(C)C)cc2)cc1` here?
Answer: 97% (active)

Question: With `COc1ccc(OC)c2c1C=C[C@H](C1(C)SCCS1)C2C(C)=O` (stereo not given in full) as the molecule, how does the growth inhibition read?
Answer: 6%

Question: Which growth inhibition does the source give for `CCOC(=O)c1cc2c(nc1NCc1ccc(OC)c(OC)c1)/C(=C/c1ccccc1)CCCC2` here?
Answer: 38%

Question: Which growth inhibition does the source give for `N#Cc1ccccc1[N+](=O)[O-]` here?
Answer: 16%

Question: With `O=C1c2cccc3cc4ccccc4c(c23)C(=O)N1CCCNCCNCCCN1C(=O)c2cccc3cc4ccccc4c(c23)C1=O` as the molecule, how does the growth inhibition read?
Answer: 94% (active)

Question: With `CC(=O)Oc1ccc(N=[N+]([O-])c2ccc(OC(C)=O)cc2)cc1` as the molecule, how does the growth inhibition read?
Answer: 5%

Question: For `CCOCCNc1ncnc2c1cnn2C`, which growth inhibition is on record?
Answer: 2%

Question: Which growth inhibition does the source give for `O=Cc1ccc(-c2nccc3c2[nH]c2ccccc23)o1` here?
Answer: 23%

Question: For `O=c1oc2ccccc2c(O)c1C1=N/C(=N/N=C/c2ccc(Cl)cc2)SC1`, which growth inhibition is on record?
Answer: -6%

Question: With `Cc1ccccc1Oc1ccccc1N` as the molecule, how does the growth inhibition read?
Answer: 12%

Question: Which growth inhibition does the source give for `CCCCCCC(=O)Nc1ccc(OC(=O)CCCCCC)c(=O)cc1` here?
Answer: 8%

Question: For `CC(=O)C(C(C)=O)C1C=CC=CC=C1`, which growth inhibition is on record?
Answer: -149%

Question: Which growth inhibition does the source give for `CC(=O)Nc1ccc(N=C2c3ccccc3-c3ccc(NC(C)=O)cc32)cc1` here?
Answer: 2%

Question: Which growth inhibition does the source give for `C/C=C1\CC(C)(CC)C(C#N)(C#N)C(N)=C1C#N` (stereo not given) here?
Answer: 0%

Question: Which growth inhibition does the source give for `Cc1cc(Cc2ccc(Cl)cc2)ccc1O` here?
Answer: 0%

Question: Which growth inhibition does the source give for `O=C1C=CC(=O)N1c1ccc(-c2nc3ccccc3o2)cc1` here?
Answer: 66%

Question: With `CCN(CC)CC(O)c1ccnc2c(O)cccc12` (stereo not given) as the molecule, how does the growth inhibition read?
Answer: 3%

Question: For `Nc1ccc(O)c2c1C(=O)c1ccccc1C2O` (stereo not given), which growth inhibition is on record?
Answer: -9%

Question: For `CC(=O)OC1CCC2(C)C(CCC3C4=CCC(C5COC(=O)C5)C4(C)CCC32)C1` (stereo not given), which growth inhibition is on record?
Answer: -1%

Question: With `CCN(CC)CCOc1ccc(NC(=S)Nc2ccc(OCC(C)C)cc2)cc1` as the molecule, how does the growth inhibition read?
Answer: 2%

Same assay, conditions: S. cerevisiae rad50 strain growth inhibition; at 50.0 µM (retest, dose inferred, filed as 5.0); stronger effect = higher value

Question: For `O=C1C(Cl)=C(N2C(=O)CCC2=O)C(=O)c2ccccc21`, which growth inhibition is on record?
Answer: 98% (active)

Question: Which growth inhibition does the source give for `C/C(=N\NC(=S)N1CCCC1)c1nc2ncccc2[nH]1` here?
Answer: 97% (active)

Question: With `Clc1ccc(CN2COc3c(cc(Cl)c4cccnc34)C2)cc1Cl` as the molecule, how does the growth inhibition read?
Answer: 97% (active)

Question: For `Cc1cc(C)c2c(c1)sc1nncn12`, which growth inhibition is on record?
Answer: 96% (active)

Question: For `O=[N+]([O-])C1=Cc2ccccc2S(=O)(=O)CC1`, which growth inhibition is on record?
Answer: 93% (active)

Question: Which growth inhibition does the source give for `O=C1CNCCCN2CCN(CCCNCC(=O)Nc3ccc(cc3)S(=O)(=O)c3ccc(cc3)NC(=O)CNCCCN3CCN(CCCNCC(=O)Nc4ccc(cc4)S(=O)(=O)c4ccc(cc4)N1)CC3)CC2` here?
Answer: 99% (active)

Question: With `O=C(Nc1ccccc1-c1nn(CN2CCNCC2)c(=S)n(CN2CCNCC2)c1=O)C(F)(F)F` as the molecule, how does the growth inhibition read?
Answer: 17%

Question: Which growth inhibition does the source give for `O=[N+]([O-])c1ccc(/C(=C\c2ccccc2)Cn2ccnc2)cc1` here?
Answer: 94% (active)

Question: With `Cc1ccc(S(=O)(=O)NNC2Oc3cc4c(cc3C(c3ccccc3O)C2C)OCO4)cc1` (stereo not given) as the molecule, how does the growth inhibition read?
Answer: 98% (active)

Question: For `CC1CCC(NCCOC(=O)c2ccc([N+](=O)[O-])cc2)CC1` (stereo not given), which growth inhibition is on record?
Answer: 23%

Question: With `Oc1cc(F)ccc1-c1ccc(F)cc1` as the molecule, how does the growth inhibition read?
Answer: 98% (active)

Question: Which growth inhibition does the source give for `CN(C)C(=O)/N=c1\ss/c(=N\C(=S)N(C)C)n1-c1ccccc1` here?
Answer: 78% (active)

Question: For `Cn1c(=O)cc[nH]c1=O`, which growth inhibition is on record?
Answer: 3%

Question: Which growth inhibition does the source give for `CCOc1c(N=Nc2ccccc2OC)c(-c2ccccc2)nn1C(N)=S` here?
Answer: 38%

Question: For `CS(C)=O.[Cl-].[Cl-].[NH-]CC(O)CN(Cc1ccccc1)CC(O)CN.[Pt]` (stereo not given), which growth inhibition is on record?
Answer: 4%

Question: Which growth inhibition does the source give for `Clc1ccc(C2=CCN3CC=C(c4ccc(Cl)cc4)C23)cc1` here?
Answer: 18%

Question: Which growth inhibition does the source give for `CCOC(=O)C(Cc1cn(S(=O)(=O)c2ccccc2)c2ccccc12)(NC(C)=O)C(=O)OCC` here?
Answer: 17%

Question: With `BrCC1(CBr)COC1` as the molecule, how does the growth inhibition read?
Answer: 47%

Question: Which growth inhibition does the source give for `O=C1CC(O)C=C1Nc1ccc(Cl)cc1` (stereo not given) here?
Answer: 14%

Question: With `COc1cc(NCCCCCNC(C)C)c2ncc(C)c(C)c2c1` as the molecule, how does the growth inhibition read?
Answer: 36%

Question: Which growth inhibition does the source give for `Cc1ccc(C(c2ccc(N(C)C)cc2)c2ccc(N(C)C)cc2)cc1` here?
Answer: 89% (active)

Question: With `COc1ccc(OC)c2c1C=C[C@H](C1(C)SCCS1)C2C(C)=O` (stereo not given in full) as the molecule, how does the growth inhibition read?
Answer: 82% (active)

Question: For `CCOC(=O)c1cc2c(nc1NCc1ccc(OC)c(OC)c1)/C(=C/c1ccccc1)CCCC2`, which growth inhibition is on record?
Answer: 94% (active)

Question: With `N#Cc1ccccc1[N+](=O)[O-]` as the molecule, how does the growth inhibition read?
Answer: 95% (active)

Question: Which growth inhibition does the source give for `O=C1c2cccc3cc4ccccc4c(c23)C(=O)N1CCCNCCNCCCN1C(=O)c2cccc3cc4ccccc4c(c23)C1=O` here?
Answer: 98% (active)

Question: Which growth inhibition does the source give for `CC(=O)Oc1ccc(N=[N+]([O-])c2ccc(OC(C)=O)cc2)cc1` here?
Answer: 12%

Question: Which growth inhibition does the source give for `CCOCCNc1ncnc2c1cnn2C` here?
Answer: -5%

Question: For `O=Cc1ccc(-c2nccc3c2[nH]c2ccccc23)o1`, which growth inhibition is on record?
Answer: 35%

Question: Which growth inhibition does the source give for `O=c1oc2ccccc2c(O)c1C1=N/C(=N/N=C/c2ccc(Cl)cc2)SC1` here?
Answer: 97% (active)

Question: With `Cc1ccccc1Oc1ccccc1N` as the molecule, how does the growth inhibition read?
Answer: 38%

Question: With `CCCCCCC(=O)Nc1ccc(OC(=O)CCCCCC)c(=O)cc1` as the molecule, how does the growth inhibition read?
Answer: 99% (active)

Question: For `CC(=O)C(C(C)=O)C1C=CC=CC=C1`, which growth inhibition is on record?
Answer: 93% (active)

Question: Which growth inhibition does the source give for `CC(=O)Nc1ccc(N=C2c3ccccc3-c3ccc(NC(C)=O)cc32)cc1` here?
Answer: 64%

Question: With `C/C=C1\CC(C)(CC)C(C#N)(C#N)C(N)=C1C#N` (stereo not given) as the molecule, how does the growth inhibition read?
Answer: -9%

Question: For `Cc1cc(Cc2ccc(Cl)cc2)ccc1O`, which growth inhibition is on record?
Answer: 99% (active)

Question: Which growth inhibition does the source give for `O=C1C=CC(=O)N1c1ccc(-c2nc3ccccc3o2)cc1` here?
Answer: 92% (active)

Question: With `CCN(CC)CC(O)c1ccnc2c(O)cccc12` (stereo not given) as the molecule, how does the growth inhibition read?
Answer: 40%

Question: With `Nc1ccc(O)c2c1C(=O)c1ccccc1C2O` (stereo not given) as the molecule, how does the growth inhibition read?
Answer: 96% (active)

Question: With `CC(=O)OC1CCC2(C)C(CCC3C4=CCC(C5COC(=O)C5)C4(C)CCC32)C1` (stereo not given) as the molecule, how does the growth inhibition read?
Answer: 79% (active)

Question: Which growth inhibition does the source give for `CCN(CC)CCOc1ccc(NC(=S)Nc2ccc(OCC(C)C)cc2)cc1` here?
Answer: 54%
